Reference: PubChem BioAssay AID743279 (National Center for Advancing Translational Sciences (NCATS), 2014)
The campaign covered roughly 360,000 compounds. About 17,000 (4.7%) were called active. Roughly 5% stayed inconclusive and do not appear here. Cut-off read from the data, not from the text of the source: active = activity change below about -50%; inconclusive = mostly about -30% to -49%; inactive = weaker than that. The list comes from a sample in which actives are over-represented; it also holds similar structures and randomly drawn compounds.

Assay: qHTS for Inhibitors of Inflammasome Signaling: IL-1-beta AlphaLISA Primary Screen
Conditions: THP-1 LPS/ATP IL-1B secretion, 16 h; at 57.5 µM, active compounds read low
Method in brief: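 THP-1 cells pretreated 1 hr with compounds (up to 57.5 uM final), then stimulated with LPS (250 ng/mL final) plus ATP (1.25 mM final); secreted IL-1B measured by AlphaLISA after 16 hr, decreased signal indicating inhibition.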
% is set by controls: 0 for no effect and ±100 for the full control effect.

Activity change, inactive:
Cc1ccc(S(=O)(=O)NNC(=O)/C=C/c2cccc(F)c2)cc1 -11.4%, COCCn1cnc2c1c(=O)n(CC(=O)NN)c(=O)n2Cc1ccccc1 0.195%, C/C=C/c1ccc(OCCOc2ccc(C=O)cc2OC)c(OC)c1 3.9%, CC(NC(=O)COC(=O)c1ccc2ccccc2n1)c1ccccc1 (stereo not drawn) 2.13%, CC1(c2cccc([N+](=O)[O-])c2)CC(C)(C)N(C(=O)c2ccccc2)c2ccccc21 (stereo not drawn) -2.13%, COc1ccc(NC(=O)CSc2nc(C)cs2)cc1 15.6%, O=C1CCC(=O)N(O)CCCCCNC(=O)CCC(=O)N(O)CCCCCNC(=O)CCC(=O)N(O)CCCCCN1 38.7%, Cc1cccc(Nc2ccccc2C(=O)NCc2ccco2)c1C 3.14%, O=C(NCc1ccccc1)c1cccc(NC(=O)C2CCCCC2)c1 -13.6%, CC(=O)NC(Cc1c[nH]c2ccccc12)C(=O)NCCc1ccccc1 (stereo not drawn) -9.89%, O=S(=O)(Nc1cc(Cl)ccc1N1CCOCC1)c1ccccc1Cl -27.8%, C=CCN1C=C(C(=O)c2ccccc2)C(=O)CC1 14%, COCCCn1c(=O)/c(=C/c2ccccc2OC(C)C)s/c1=C(\C#N)C(=O)Nc1ccc(C(=O)O)cc1 -11.6%, CCN(CC)C(=O)[C@H]1CC(CC(=O)NCc2ccco2)C(=O)N2CCc3c([nH]c4ccccc34)[C@]12C (stereo partly drawn) 7.15%, O=C(O)CC12CC3CC(C1)CC(n1ncc(NCc4ccc(F)cc4)c(Cl)c1=O)(C3)C2 -16%, CN(C(=O)CSc1nncc2ccccc12)C1CCCCC1 0%, CN(CCO)C(=O)c1nc[nH]c1C(=O)N(C)Cc1ccccc1 26.2%, O=C(Nc1ccc(F)cc1)C(CCc1ccccc1)N1CCN(CC(=O)N2CCCC2)CC1 (stereo not drawn) -1.84%, Cn1c(Nc2ccc(F)cc2)nc2cc(-c3ccsc3)sc2c1=O 19.8%, COc1ccc(S(=O)(=O)N2CCCCC2c2cc(C(=O)NCc3ccc(F)cc3)no2)cc1 (stereo not drawn) -1.6%, COc1ccccc1-n1c(-c2cc(-c3ccco3)[nH]n2)n[nH]c1=S 5.01%, COc1cc(NC(=O)CSc2ccc(-c3cccnc3)nn2)cc(OC)c1 -13.8%, O=C1NC[C@@H](CCCCN2CCN(CCc3ccc(O)cc3)C(=O)C2=O)N(CC2CCCCC2)C1=O 24.5%, COc1cc(N/C=C2\CC(=O)NC(C)=C2C#N)cc(OC)c1OC 18.8%, CC1CCN(CCCNC(=O)CN2C(=O)CSc3ccc(S(=O)(=O)N4CCCCC4)cc32)CC1 -0.367%, Cc1cc(Br)cn2c(Cc3ccsc3)c(-c3ccc(C#N)cc3)nc12 -10.8%, O=C(OCc1cn([C@@H]2C[C@H](c3ccc(Cl)cc3)N(Cc3cccs3)C[C@H]2O)nn1)c1ccccc1 10.7%, c1cc(-c2ccc3[nH]ccc3c2)n2ccnc2c1 10.3%, CCOc1cc(/C=N/O)ccc1OCc1ccccc1F -8.72%, CCNC(=S)Nc1ccc2c(c1)c(=O)n(C)n2Cc1ccc(Cl)cc1 -17.7%, CCC(C(=O)OCCN(CC)CC)c1ccccc1 (stereo not drawn) -16.3%, CCC(=O)N1CCc2cc(Br)c(S(=O)(=O)NCCN3CCCCC3CC)cc21 (stereo not drawn) -5.22%, O=[N+]([O-])c1ccccc1/C=C/CN1CCCC(CO)C1 (stereo not drawn) -11.3%, COc1cc(C(O)c2nc(-c3cccc(C(=O)O)c3)cs2)ccc1F (stereo not drawn) 1.15%, CCOC(=O)[C@H]1[C@H]2COc3ccc(Br)cc3[C@@H]2N2C(=O)CN(C)C(=O)[C@@]12C 19.3%, COc1cc(CN2CCC(n3nccc3NC(=O)CCCc3ccccc3)CC2)ccc1O 0%, O=S1(=O)CC(N2CCN(CCO)CC2)CN1C1CCCC1 (stereo not drawn) -8.55%, O=C(NNC(=O)C1CCCC1)c1ccc(F)cc1 -5.32%, CCCCN1CC(C)(C)[C@H](CC(=O)Nc2ccc(Br)cc2)C1=O -25.6%, COCCN(C(=O)C(C)N1C(=O)c2ccccc2C1=O)c1c(N)n(CC(C)C)c(=O)[nH]c1=O (stereo not drawn) 13.1%, CCOC(=O)c1cc(-c2sc(NC(=O)c3ccccc3)nc2C)n(Cc2ccccc2)n1 -3.85%, Cn1nccc1NC(=O)Nc1ccc(OC(F)(F)F)cc1 1.91%, COc1ccc(-n2c(-c3ccc(Cl)cc3)n[nH]c2=S)c(OC)c1 -15.4%, CC(O)CNCCOc1cccc(Oc2ccccc2)c1 (stereo not drawn) -29%, COc1ccc(-n2ncc3c(SCC(=O)NNC(C)=O)ncnc32)cc1 -3.94%, Oc1[nH]c2ccccc2c1N=Nc1c(F)c(F)c(F)c(F)c1F -7.81%, Fc1ccccc1/C=N/Nc1cc(N2CCCCC2)ncn1 -12%, COc1ccc(NS(=O)(=O)c2ccc(F)cc2F)cn1 0.798%, Cc1ccc(C)n1NC(=O)c1ccc([N+](=O)[O-])cc1 -5.32%, CCC(C)c1ccccc1NC(=O)CN(C)CC(=O)Nc1ccccc1SC (stereo not drawn) -1.52%, NC(CSC1(c2ccccc2)c2ccccc2-c2ccccc21)C(=O)O (stereo not drawn) 24.5%, Cc1ccc(Cc2nnc(SCC(=O)Nc3ccccc3C)[nH]c2=O)cc1 19.7%, CN(C)C(CNC(=O)c1cccc(S(=O)(=O)N2CCc3ccccc3C2)c1)c1ccccc1 (stereo not drawn) -16.7%, CCOC(=O)N1CCN(C(=O)C[C@@H]2C[C@@]3(C(=O)OC)CC(C)(C)CC=C3N(Cc3ccco3)C2=O)CC1 5.52%, Fc1ccc(NC(=S)N2CCc3[nH]c4ccccc4c3C2)cc1 11.5%, Cc1cc(C)c(S(=O)(=O)NN=C2c3ccccc3[C@H]3Cc4csc[n+]4[C@@H]23)c(C)c1 -3.78%, Cc1ccc(S(=O)(=O)N2C[C@H]3C(=O)C[C@@H](c4cccc5ccccc45)N(S(=O)(=O)c4ccc(C)cc4)[C@H]3C[C@H]2c2ccc(Cl)cc2)cc1 0.625%, NCCCCC(C(=O)O)N(C(=O)OCc1ccccc1)C(=O)OCc1ccccc1 (stereo not drawn) -16.2%, O=C(c1cccnc1)N(Cc1ccccc1)C(=O)c1cccnc1 33%, CNS(=O)(=O)c1cnccc1N1CCN(c2cccc(C)c2)CC1 -2.21%, Cc1nc2ccccc2c(-c2ccccc2)c1C(=O)c1ccccc1 29.5%, C#CCOCCOCCOCCNc1nc(N2CCN(C(=O)[C@H](CCC(=O)O)n3cc(CN)nn3)CC2)nc(N2CCN(C(=O)[C@H](CCC(=O)O)n3cc(CN)nn3)CC2)n1 25.6%, ClC1(Cl)CC1CSc1ncn[nH]1 (stereo not drawn) -1.77%, O=[N+]([O-])c1cccc(/C=N/Nc2ncc(Br)cn2)c1 -8.3%, c1ccc(-c2nnc(N3CCOCC3)c3ccccc23)cc1 -6.84%, COC(=O)c1cc(NC(=O)Cc2ccccc2[N+](=O)[O-])ccc1Cl 11.8%, COc1cc2c(=O)n(C)c3ccccc3c2cc1OC -24.4%, COc1ccc(C(=O)N2CCCCC2c2cc(C(=O)Nc3ccc(F)c(Cl)c3)no2)cc1 (stereo not drawn) -4.59%, COc1cc2c(cc1OC)CN(C(C)C(=O)Nc1cccc(S(=O)(=O)N3CCOCC3)c1)CC2 (stereo not drawn) -4.78%, COc1ccc(-c2cc3nc(NCCOc4ccccc4)ccn3n2)cc1 -17.4%, Cc1ccc(C)c(-n2c(SCC(=O)O)nc3sc4c(c3c2=O)CCCC4)c1 0.0998%

Activity change, active:
C[C@@H](NC(=O)OC(C)(C)C)c1nnc(S(=O)(=O)Cc2ccccc2)o1 -70.3%, Cc1[nH]c(=O)c(C(=O)/C=C/c2ccccc2)c2c1CCCC2 -98.3%, NC(c1ccccc1)c1csc(NC(=O)Nc2cccc(C(F)(F)F)c2)n1 (stereo not drawn) -106%, O=C(/C=C/c1ccc(N2CCOCC2)cc1)c1ccccc1 -239%, Nc1nc(Nc2ccccc2F)nc(NC2CCCCC2)c1[N+](=O)[O-] -71.1%, c1ccc2c(c1)CSc1sccc1C2=C1CCNCC1 -57.8%, COc1ccc(C2Nc3ccccc3C(=O)N2Cc2ccccc2)cc1Cn1nnc2ccccc21 (stereo not drawn) -62.4%, COC(=O)COc1ccc(S(=O)(=O)N2CCOCC2)cc1 -50.5%, COc1cccc2c1C(=O)c1c(O)c3c(c(O)c1C2=O)CC(O)(C(C)=NNC(=O)c1ccc(Cl)c(Cl)c1)CC3OC1CC(N)C(O)C(C)O1 (stereo not drawn) -101%, CC(C)N(C(=O)[C@H]1C[C@H](CC(=O)NCCC2=CCCCC2)C(=O)N2CCc3c([nH]c4cc(CCC(=O)N(C)C)ccc34)[C@]12C)C(C)C -51.9%, COc1ccc(-c2csc(NC3OC(=O)c4ccccc43)n2)cc1 (stereo not drawn) -77.8%, CN1CCN(C(=O)c2ccc(-c3ccc(Br)cc3)o2)CC1 -71.3%, CCc1ccc2nc(N(CCCN(C)C)C(=O)c3ccc4c(c3)OCCO4)sc2c1 -61.9%, CCOC(=O)C1=C(CCc2ccccc2)NC(=O)NC1c1ccc2ccccc2c1 (stereo not drawn) -52.7%, CC(=O)N1CC(C)c2scc(C)[n+]2-c2ccccc21 (stereo not drawn) -71.4%, CC(=O)OC(C)C[N+](C)(C)C (stereo not drawn) -70.2%, COc1ccc2nc(/N=C(\N)NC(=O)Nc3ccccc3)nc(C)c2c1 -80.5%
